Assay outcomes: PubChem BioAssay, several laboratories
Most compounds without a hit are left out; they make up all but 3.7% or so of the library.
NLRP3 yeast inh: inhibitors of NALP3 inflammasome in yeast. inhibition, % at 10 µM. Yeast reconstituted NLRP3/ASC/caspase-1, beta-gal luminescence, 24 h. actives 0.39% (n = 330,000). AID 2825;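 active means inhibition of 50% or more; inactive means inhibition below 50%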;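 further: plate controls were induced DMSO wells for no effect and uninduced yeast grown without galactose for full effect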
tim10-1 inh: inhibits growth of tim10-1 mutant yeast. S. cerevisiae tim10-1 ts strain growth, BacTiter-Glo, 24 h. inhibition, % at 20 µM. actives 2.2% (n = 330,000). AID 463190;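 active means inhibition of at least 40%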;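 further: mutant grown at 25 °C; 0% = DMSO wells with yeast and 100% = wells holding no yeast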
PfHsp90 yeast 2: growth inhibition of yeast expressing Plasmodium Hsp90 | S. cerevisiae expressing PfHsp90, BacTiter-Glo ATP, 48 h; yeast lacking PDR1 and PDR3 efflux regulators | actives 0.32% (n = 310,000) | inhibition, % at 9.4 µM;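 active means every replicate shows inhibition above about 80%, whatever the replicate mean, limit read from the data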;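 further: 0% = DMSO neutral controls and 100% = 20 µM radicicol positive controls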
tim23-1 inh: growth inhibitors of tim23-1 mutant yeast; actives 1.3% (n = 330,000); S. cerevisiae tim23-1 growth, BacTiter-Glo luminescence, 24 h; inhibition, % at 20 µM;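 active means growth inhibition of the mutant yeast at or above 50%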;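 further: temperature-sensitive mutant grown at 25 °C; plate controls were DMSO-treated mutant yeast for no effect and medium wells lacking yeast for full effect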
TIM10 inh: growth inhibitors of TIM10 yeast strain | inhibition, % at 10 µM | S. cerevisiae TIM10 strain growth, BacTiter-Glo luminescence, 24 h | actives 1.4% (n = 330,000);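 active means inhibition of 40% or more at the single tested concentration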;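 further: wild-type TIM10 isogenic control strain grown at permissive 25 °C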
tim23-1 conf: confirmation of tim23-1 mutant yeast growth inhibitors; shares compounds with tim23-1 inh; S. cerevisiae tim23-1 growth, BacTiter-Glo luminescence, 24 h; inhibition, % at 20 µM; actives 83% (n = 4,400);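 active means inhibition above about 39% in either of two replicate wells at 20 µM, limit read from the data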;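 further: temperature-sensitive tim23-1 mutant grown at 25 °C; 0% = DMSO wells with yeast and 100% = medium wells without yeast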
Starred values were filed as active, the others as inactive.

Screening CCN1CCN(c2cc(C(C)C)nc3c(-c4ccccc4)c(C)nn23)CC1 returned NLRP3 yeast inh 25, tim10-1 inh 8, tim23-1 inh -1 and TIM10 inh 28.
`CC(C)CN(C(=O)c1ccc2c(c1)OCCO2)c1c(N)n(Cc2ccccc2)c(=O)[nH]c1=O` gave NLRP3 yeast inh 7, tim10-1 inh 28, tim23-1 inh 52*, TIM10 inh 17 and tim23-1 conf 55*.
Screening NNC(=O)c1cn2ccccc2n1 returned NLRP3 yeast inh 7, tim10-1 inh 2, PfHsp90 yeast 2 -20, tim23-1 inh 4 and TIM10 inh 10.
`CCC(C(=O)OCC(=O)Nc1ccc(C(N)=O)cc1)c1ccccc1` (stereo not drawn) gave NLRP3 yeast inh 18, tim10-1 inh 14, PfHsp90 yeast 2 3, tim23-1 inh 2 and TIM10 inh 13.
For Oc1ccc(Br)cc1C=Nc1cccn2cc(-c3ccccc3)nc12 the results were NLRP3 yeast inh -10, tim10-1 inh 29, PfHsp90 yeast 2 11, tim23-1 inh 54*, TIM10 inh 4 and tim23-1 conf 54*.
Screening CCN(CC)S(=O)(=O)c1csc(C(=O)NC2CCCCC2)c1 returned NLRP3 yeast inh 1, tim10-1 inh -3, tim23-1 inh 96*, TIM10 inh -15 and tim23-1 conf 17.
For Cc1cc(C)c(S(C)(=O)=O)c(N(C)N)n1 the results were NLRP3 yeast inh 11, tim10-1 inh -6, PfHsp90 yeast 2 -13, tim23-1 inh 1 and TIM10 inh -2.
For COc1ccccc1/C=C/C(=O)NC(=S)NC(C)C the results were NLRP3 yeast inh 21, tim10-1 inh -3, PfHsp90 yeast 2 6, tim23-1 inh 59*, TIM10 inh 11 and tim23-1 conf 41*.
`O=C(COc1c(Br)cc(Br)c2cccnc12)N1CCc2ccccc2C1` gave NLRP3 yeast inh 18, tim10-1 inh 36, PfHsp90 yeast 2 -27, tim23-1 inh 51*, TIM10 inh 12 and tim23-1 conf 51*.
`Cc1nc(Nc2ccccc2)sc1C(=O)Nc1ccccc1` gave NLRP3 yeast inh 34, tim10-1 inh -12, PfHsp90 yeast 2 -1, tim23-1 inh 55*, TIM10 inh 12 and tim23-1 conf 53*.
`O=C(CSc1nnc(-c2ccccn2)n1Cc1ccco1)c1ccc(Cl)cc1` gave NLRP3 yeast inh 18, tim10-1 inh 14, tim23-1 inh 35 and TIM10 inh 3.
For Cc1cc(NC(=O)COc2ccccc2C)ccc1NC(=O)c1cccs1 the results were NLRP3 yeast inh 31, tim10-1 inh 22, PfHsp90 yeast 2 21, tim23-1 inh 54*, TIM10 inh 20 and tim23-1 conf 63*.
Screening Fc1ccc(C2C3=C(Nc4ncnn42)c2ccccc2OC3c2ccncc2)cc1 (stereo not drawn) returned NLRP3 yeast inh -5, tim10-1 inh 28, PfHsp90 yeast 2 -22, tim23-1 inh 23 and TIM10 inh 22.
Screening COc1ccc(OC)c(-c2csc(NC(=O)Cc3ccc(F)cc3)n2)c1 returned NLRP3 yeast inh 28, tim10-1 inh 25, PfHsp90 yeast 2 -13, tim23-1 inh 55*, TIM10 inh 17 and tim23-1 conf 43*.
`c1ccc(C2Nc3cccc4cccc(c34)N2)cc1` gave NLRP3 yeast inh 17, tim10-1 inh 34, PfHsp90 yeast 2 -7, tim23-1 inh 42 and TIM10 inh 28.
For NC(=O)C1CCN(C(=O)c2ccc3c(=O)n(Cc4ccco4)c(SCC(=O)c4ccccc4)nc3c2)CC1 the results were NLRP3 yeast inh -8, tim10-1 inh 22, PfHsp90 yeast 2 9, tim23-1 inh 58*, TIM10 inh 3 and tim23-1 conf 18.
COc1ccc(NC(=O)C2CC(=O)n3cnnc3S2)cc1 (stereo not drawn) was read as NLRP3 yeast inh -12, tim10-1 inh 39, PfHsp90 yeast 2 10, tim23-1 inh -2 and TIM10 inh 33.
Screening O=c1oc(-c2cccs2)nc2ccc(Br)cc12 returned NLRP3 yeast inh 13, tim10-1 inh 38, PfHsp90 yeast 2 -31, tim23-1 inh 67*, TIM10 inh 20 and tim23-1 conf 38.
For COc1cc2[nH]c(C(=O)N3CCN(c4ccccc4F)CC3)cc2c(OC)c1OC the results were NLRP3 yeast inh 2, tim10-1 inh 37, PfHsp90 yeast 2 -4, tim23-1 inh 51*, TIM10 inh 24 and tim23-1 conf 38.
